Laboratory results as given in PubChem BioAssay (NCI).
This is part of a sample that, as a whole, favours compounds with a hit. Of some 83,000 tested, about 20% had one in any assay.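 Compound tested at a single concentration for 48 hours in 96-well plates; a percent growth value below 10 was scored as active.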 A number with no mark means an inactive call. Calls of active or inactive are those of the source.

How the values were obtained:
Test in all cases: NCI-60 one-dose screen, 48 h (100 = growth as untreated, 0 = no growth, -100 = all killed)
Details in all cases: 10 µM unless noted
T-47D breast = tested on: T-47D breast
BT-549 breast = tested on: BT-549 breast
MDA-MB-435 melanoma = tested on: MDA-MB-435 melanoma
SW-620 colon = tested on: SW-620 colon
MCF7 breast = tested on: MCF7 breast
HCT-116 colon = tested on: HCT-116 colon
HCC-2998 colon = tested on: HCC-2998 colon
KM12 colon = tested on: KM12 colon

| Compound | growth (T-47D breast) | growth (BT-549 breast) | growth (MDA-MB-435 melanoma) | growth (SW-620 colon) | growth (MCF7 breast) | growth (HCT-116 colon) | growth (HCC-2998 colon) | growth (KM12 colon) |
| --- | --- | --- | --- | --- | --- | --- | --- | --- |
| O=C1Nc2c(ccc(Cl)c2Cl)/C1=C\c1cc(C(F)(F)F)cc(C(F)(F)F)c1 | -0.235% (active) | 14.9% | -53.4% (active) | -77.6% (active) | -3.68% (active) | -61.3% (active) | 12.8% | -74.6% (active) |
| C#CCOc1ccc2ncnc(NCc3cccc(NC(=O)CCl)c3)c2c1 | 33.2% [8.25 µM] | 46.6% [8.25 µM] | 53.4% [8.25 µM] | 19.9% [8.25 µM] | 15.5% [8.25 µM] | 14.6% [8.25 µM] | 99.7% [8.25 µM] | 59.7% [8.25 µM] |
| COc1cc2c(cc1-c1c(C)noc1C)ncc1nc(-c3ccccn3)n([C@H](C)COC(F)F)c12 | 35.2% | 57.7% | 46.4% | 65.1% | 19.7% | 35.5% | 49% | 47.4% |
| OCc1ccc(N2CCc3cccc(F)c3C2)cc1Cl | 1.88% [0.1 µM] (active) | 114% [0.1 µM] | 111% [0.1 µM] | 34.5% [0.1 µM] | 12.8% [0.1 µM] | 18.1% [0.1 µM] | 81% [0.1 µM] | 101% [0.1 µM] |
| CSc1ccc(-c2n[nH]nc2-c2cc3ccccc3s2)cc1 | 44.9% | 46.8% | -19% (active) | 23.7% | 27.7% | 30.5% | 82.3% | 32.2% |
| CCCc1cc(=O)n2c(C(=O)Nc3cccc(C(=O)OCC)c3)c(C(=O)Nc3ccc(F)cc3)sc2n1 | 53.9% [30 µM] | 82.5% [30 µM] | 73.4% [30 µM] | 55.9% [30 µM] | 57.4% [30 µM] | 17.7% [30 µM] |  | 82.9% [30 µM] |
| COc1ccc(NC(=O)c2ccc(/C=C/C(=O)c3ncc[nH]3)cc2)cc1 | 68.5% | 78.8% | 67.1% | 34.5% | 25.1% | 71.5% | 83.9% | 27.5% |
| C=CC(=O)Nc1cccc(-c2nc(SC)nc(Nc3ccccc3OC)c2C#N)c1 | 3.01% (active) | 57.1% | 18.7% | 17.2% | 2.55% (active) | 2.91% (active) | 81.3% | 82.8% |
| CS(=O)(=O)c1ccc(-n2nc(-c3ccc(Br)cc3)c3ccccc3c2=O)cc1 | 86.5% | 91.1% | 103% | 104% | 85.9% | 96.7% | 98% | 102% |
| NC(=NCCCOc1ccc(Cl)cc1)Nc1ccc(Cl)cc1 | 8.01% (active) | 59.6% | 11.1% | 33.5% | 10.1% | 7.02% (active) |  | 41.3% |
| Clc1ccc2c(NCCCCNc3nc(N4CCCCC4)nc4ccccc34)ccnc2c1 | -46.7% (active) | 37% | -81.9% (active) | -1.17% (active) | 15.8% | -17.7% (active) | -16.5% (active) | 19.6% |
| COC(=O)c1ccc(Cn2cnc3c(N)ncnc32)cc1 | 106% | 119% | 123% | 109% | 98.3% | 104% | 105% | 117% |
| N#CN1CC[C@H](C(=O)Nc2cc3cc(C(N)=O)ccc3cn2)C1 | -21.6% (active) | -5.54% (active) | 3.57% (active) | 6.39% (active) | 6.05% (active) | 1.69% (active) | -1.56% (active) | 1.65% (active) |
| Cc1ccc2c(C(C[N+](=O)[O-])c3ccccc3F)c(-c3ccccc3)[nH]c2c1 (centres undefined) | 29.3% | 50% | -30.3% (active) | 19.7% | 24.4% | 25.9% | 73.9% | 23.3% |
| CCc1nc(N)nc(N)c1C#CC(C)c1ccc(-c2ccncc2)cc1Cl (centres undefined) | 24% | 23.3% | 22.1% | 20.8% | 14.2% | 13.6% | 25.4% | 12.7% |
| O=C1c2ccccc2C(=O)c2c1ccc1[nH]c(-c3cccs3)nc21 | 56.1% | 65.5% | 101% | 90.7% | 66.4% | 70.5% | 99.3% | 70.5% |
| O=C1/C(=C/c2ccccc2O)N=C2SCCCN12 | 84.5% | 98% | 96.6% | 89.3% | 92.2% | 95.5% |  | 90.2% |
| CCOC(=O)c1sc(Nc2ccc(Cl)cc2)nc1C | 6.67% (active) | -4.09% (active) | 23.1% | 28.2% | 13% | 5.31% (active) |  | -1.62% (active) |
| COc1ccc(-c2nnc(SCC(=O)c3ccc(Cl)cc3)o2)cc1 | 89.6% | 105% | 108% | 107% | 108% | 107% |  | 102% |
| COc1ccc(C(=S)N2CCN(c3cccc(Cl)c3)CC2)cc1 | 89.9% | 90.8% | 106% | 101% | 111% | 89.2% |  | 104% |
| COc1cccc(-c2nc(SCC(=O)Nc3ccc(C(=O)/C=C/c4ccc(OC)c(OC)c4)cc3)[nH]c(=O)c2C#N)c1 | 78.1% | 85.4% | 92.3% | 112% | 82.4% | 77.7% |  | 81.5% |
| Cc1cc(C)nc(SC2=C(Nc3ccc(C)c(Cl)c3)C(=O)N(Cc3ccccc3)C2=O)n1 | 26% [30 µM] | 51.6% [30 µM] | 51.5% [30 µM] | 70.9% [30 µM] | 39.6% [30 µM] | 42.9% [30 µM] |  | 66.2% [30 µM] |
| O=c1c(F)cn(Cc2ccccc2CCl)c(=O)n1Cc1ccccc1CCl | -49.5% (active) | -73.9% (active) | -67.1% (active) | -74.6% (active) | -47.7% (active) | -56.9% (active) |  | -16.2% (active) |
| Cc1cc(C)nc(SC2=C(Nc3cccc(Cl)c3C)C(=O)N(Cc3ccccc3)C2=O)n1 | 37.1% [30 µM] | 48.1% [30 µM] | 42.1% [30 µM] | 65.4% [30 µM] | 30.7% [30 µM] | 44.1% [30 µM] |  | 53.2% [30 µM] |
| COc1ccc(C(=O)COc2ccc(/C=C3\Oc4ccc(OC)cc4C3=O)cc2)cc1 | 103% | 99.2% | 115% | 95.9% | 110% | 84.9% |  | 94% |
| O=C1/C(=C/c2ccc(OCCCOc3ccc(Cl)cc3)cc2)N=C2SCCCN12 | 50.5% | 72.1% | 93.2% | 102% | 69.5% | 45.8% |  | 70.8% |
| CCCCC[C@H]1C/C=C2/C(=O)C=C[C@@H]2C/C=C\CCCC(=O)O1 | -2.9% (active) | -11.2% (active) | -26.7% (active) | 0.0064% (active) | 0.464% (active) | -67.6% (active) |  | -83.6% (active) |
| COc1ccccc1Nc1nc(-c2cc3cccc(C(F)(F)F)c3oc2=O)cs1 | 68.9% | 41.9% | -44.8% (active) | 24% | 15.7% | 2.41% (active) |  | 3.87% (active) |
| CCCc1cc(=O)n2c(C(=O)Nc3ccc(F)cc3)c(C(=O)Nc3ccc(F)cc3)sc2n1 | 97.1% [30 µM] | 78.4% [30 µM] | 83% [30 µM] | 82.9% [30 µM] | 62.6% [30 µM] | 38.1% [30 µM] |  | 84.9% [30 µM] |
| CN1CCN(c2ccc3nc(-c4ccc(OCCCCN5CCN(CCCCN6C(=O)c7cccc8cccc(c78)C6=O)CC5)cc4)[nH]c3c2)CC1 | 36.1% | 47% | 65.9% | 84.2% | 68.5% | 45.9% |  | 86.8% |
